# About 14,000 (4.5%) of roughly 310,000 compounds showed an effect of 50% or more. Effects have a minus sign here. The entries come from a sample that favours strong results as a whole.
# Target: human ether-à-go-go-related gene (hERG) potassium channel (human, UniProt Q12809)
# Experiment: primary screen, population patch clamp on CHO cells stably expressing hERG; higher = less effect of the substance
# 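Also: peak tail current of the secondary pulse compared with the same well before compound.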
# Sequence of human ether-à-go-go-related gene (hERG) potassium channel (Q12809 whole entry, looked up): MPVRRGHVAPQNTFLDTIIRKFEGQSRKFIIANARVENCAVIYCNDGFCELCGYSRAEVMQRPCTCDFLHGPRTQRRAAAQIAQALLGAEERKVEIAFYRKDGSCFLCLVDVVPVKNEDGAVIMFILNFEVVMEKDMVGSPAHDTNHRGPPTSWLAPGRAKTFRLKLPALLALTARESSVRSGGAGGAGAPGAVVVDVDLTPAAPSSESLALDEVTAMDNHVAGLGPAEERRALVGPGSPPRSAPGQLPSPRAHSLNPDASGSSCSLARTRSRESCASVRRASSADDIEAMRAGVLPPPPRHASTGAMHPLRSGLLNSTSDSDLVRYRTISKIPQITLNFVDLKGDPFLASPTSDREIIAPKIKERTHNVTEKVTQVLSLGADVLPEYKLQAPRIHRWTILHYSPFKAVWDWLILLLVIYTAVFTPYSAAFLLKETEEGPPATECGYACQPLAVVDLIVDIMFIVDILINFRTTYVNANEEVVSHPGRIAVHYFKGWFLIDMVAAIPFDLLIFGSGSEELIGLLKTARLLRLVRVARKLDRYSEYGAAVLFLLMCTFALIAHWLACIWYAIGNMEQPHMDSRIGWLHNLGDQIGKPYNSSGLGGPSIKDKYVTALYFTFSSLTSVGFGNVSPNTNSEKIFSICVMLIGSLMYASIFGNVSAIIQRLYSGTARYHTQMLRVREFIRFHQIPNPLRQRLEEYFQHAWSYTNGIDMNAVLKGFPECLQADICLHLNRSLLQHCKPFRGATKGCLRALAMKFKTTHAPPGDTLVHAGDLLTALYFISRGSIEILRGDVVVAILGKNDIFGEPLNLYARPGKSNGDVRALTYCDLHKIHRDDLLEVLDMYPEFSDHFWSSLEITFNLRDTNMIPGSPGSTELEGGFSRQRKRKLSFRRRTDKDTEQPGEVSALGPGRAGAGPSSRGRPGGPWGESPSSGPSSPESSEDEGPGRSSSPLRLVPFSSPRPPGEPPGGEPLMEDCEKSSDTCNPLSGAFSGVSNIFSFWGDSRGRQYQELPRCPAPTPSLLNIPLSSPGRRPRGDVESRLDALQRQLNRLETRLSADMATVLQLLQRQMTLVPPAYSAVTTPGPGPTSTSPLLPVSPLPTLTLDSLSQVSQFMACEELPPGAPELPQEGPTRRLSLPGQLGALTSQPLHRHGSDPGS
row,Structure (SMILES),"hERG current change (%, negative = inhibition) at 10uM"
1,CCCCNC(=O)N(O)C1N(CCCC)C(=O)N(CC(=O)OC)C1(C)C (centres unmarked),20%
2,Cc1ccc(S(=O)(=O)N2CCC(C(=O)OC(C)C(=O)NC3CCCCC3C)CC2)cc1C (centres unmarked),-25.4%
3,C=CCCC(=O)NC1CC(C)(C)Cc2c1cnn2-c1cccc(F)c1 (centres unmarked),-68.4%
4,OC(COCc1ccc(Cl)cc1)CN1CCN(CC(O)COCc2ccc(Cl)cc2)CC1 (centres unmarked),-75.2%
5,CC(C)NC(=O)C(Cc1ccccc1)N1C(=O)c2ccccc2C1=O (centres unmarked),-4.63%
6,O=C(COc1ccccc1)OC(C(=O)c1ccccc1)c1ccccc1 (centres unmarked),16.5%
7,N#CC(C#N)=C1C=CC=CN1/C(=C\c1ccccc1Cl)C(=O)c1ccccc1,8.73%
8,COCCn1c(SCCCC(=O)c2ccc(Br)cc2)nnc1-c1ccncc1,-60.7%
9,O=C(COC(=O)c1ccc(S(=O)(=O)N2CCCC2)cc1)NCc1ccco1,-10.1%
10,CCOc1nc2ccccc2cc1C=O,-5.31%
11,CCOC(=O)N1CCN(C(=O)C(C)N(c2ccccc2)S(C)(=O)=O)CC1 (centres unmarked),25.1%
12,O=C(Nc1ccc2ccccc2c1)c1ccc(Cl)cc1Cl,31%
13,Cl.O=c1cc(-c2ccccc2)[nH]n1-c1nc2ccccc2[nH]1,7.02%
14,Cc1cc(C)nc(-n2nc(C)c(C3(O)C(=O)Nc4ccc(F)cc43)c2N)n1 (centres unmarked),3.79%
15,O=C(O)C1CCCCC1C(=O)Nc1ccccc1Cl (centres unmarked),15.1%
16,CC(=O)c1ccc(NC(=O)/C(=C\c2ccco2)NC(=O)c2ccco2)cc1,-15.9%
17,CCn1c(C(=O)NCCCN2CCc3ccccc3C2)cc2sccc21,-64%
18,Cc1cccc(NC(=O)CSc2nncn2-c2ccccn2)c1,-1.31%
19,Cc1c(C)c2ccc(OCC(=O)NCCN3CCOCC3)c(C)c2oc1=O,1.61%
20,COCC1CCN(C(=O)C2CCN(c3nc(-c4ccccc4)nc4c3CCC4)CC2)C1 (centres unmarked),-76.5%
21,COc1ccc(OCCn2c(C)c(/C=N/n3cnnc3)c3ccccc32)cc1,-0.339%
22,Cc1ccc(-c2nnn(CC(=O)N(Cc3ccco3)C(C(=O)NC(C)(C)C)c3cccs3)n2)o1 (centres unmarked),-19.2%
23,COc1ccc(S(=O)(=O)Cc2ccc(C(=O)NCCCN(C)c3ccccc3)o2)cc1,-59.4%
24,CCOc1cc(-c2nc3cc(C)ccn3c2NCC2CCCO2)ccc1O (centres unmarked),-72.2%

row,Structure (SMILES),"hERG current change (%, negative = inhibition) at 10uM"
1,Cc1nonc1NC(=O)CSc1nnc(-c2ccoc2C)n1CC(C)C,-17.1%
2,CCNC(=O)/C(=C\C=C\c1ccccc1)NC(=O)c1ccc(Br)o1,-18.2%
3,O=C(OCC(=O)N(CCc1ccccc1)Cc1ccccc1)c1cc(S(=O)(=O)N2CCOCC2)ccc1F,-10.8%
4,Cc1nn(-c2ccccc2)c(C)c1-c1nnc(C(F)(F)F)o1,2.32%
5,COc1ccc(-n2nc([N+](=O)[O-])c(=NC3CCN(Cc4ccccc4)CC3)n2O)cc1,-39.8%
6,COc1ccc(N2CC(NC(=O)N3CCN(C(=O)c4ccco4)CC3)CC2=O)cc1OC (centres unmarked),5.5%
7,COc1cc(/C=N/NC(=O)c2csc3c2CCCC3)ccc1OCCN1CCOCC1,-31.9%
8,CCC(=O)Nc1ccc(N2CCN(CC)CC2)c(Cl)c1,-3.56%
9,CCOC(=O)c1sc(NC(=O)CN2CCCC2)c(C(=O)OCC)c1C,-6.37%
10,Cc1cc(C)c(S(=O)(=O)NC2CCN(Cc3ccccc3)CC2)c(C)c1.Cl,-47.6%
11,O=C1CS/C(=N\N=C\c2ccccc2Cl)N1CC1CC1,12.3%
12,COc1ccc(CN(CC(=O)NCCc2ccccc2)C(=O)CCC(=O)Nc2ccccn2)cc1,-27.1%
13,O=C(C1CCCCC1)N1CCC(O)(c2ccc(Cl)cc2)CC1,-10.7%
14,CCNc1nn2ccccc2c1/C=C(\C#N)C(=O)OCC,-4.06%
15,CCCOc1ccc(C2C(=O)N(C3CCCCCC3)CC(=O)N2Cc2ccco2)cc1OC (centres unmarked),-36.7%
16,CN(C)S(=O)(=O)c1cccc(C(=O)Nc2cc(Cl)cc(Cl)c2)c1,4.25%
17,COc1ccc(-c2ncc(CN3CCC(CO)(Cc4cccc(OC)c4)CC3)cn2)cc1,-4.79%
18,COC(=O)C1CCN(Cc2c(C(=O)N3C[C@@H](C)O[C@@H](C)C3)nc3ccc(Cl)cn23)CC1,21.1%
19,O=C(O)c1ccc2c(c1)S(=O)(=O)c1ccccc1C2=O,17%
20,Cc1ccc2oc(=O)c3cc(C(=O)NCCCN4C(C)CCCC4C)sc3c2c1 (centres unmarked),-61.6%
21,FC(F)(F)c1cccc(Nc2cc(-c3ccccc3)nc3ncnn23)c1,13.5%
22,CCCc1c(C)c(C#N)c2nc3ccccc3n2c1NCCCN1CCOCC1,-44%
23,Cc1cccc(N2CCN(C(=O)c3cc4c(=O)n(C)c5ccccc5c4n3C)CC2C)c1 (centres unmarked),-16%
24,CC(=O)c1c(C)[nH]c(C(=O)CSc2nnc(-c3cccs3)n2Cc2ccccc2)c1C,-25.6%

row,Structure (SMILES),"hERG current change (%, negative = inhibition) at 10uM"
1,Cc1cc(C)c2[nH]c(=O)c(CN(Cc3cccs3)C(=S)NCc3ccco3)cc2c1,-15.7%
2,COc1ccccc1N(C)S(=O)(=O)c1ccc(C(=O)OC(C)C(=O)NCc2ccc3c(c2)OCO3)cc1 (centres unmarked),-41.6%
3,CCOc1cccc(CNCCc2c(C)[nH]c3ccc(OC(F)(F)F)cc23)c1O.O=C(O)C(=O)O,-51.9%
4,Cc1ccc(OCc2ccc(C(=O)Nc3ccc(S(N)(=O)=O)cc3)o2)cc1,12.4%
5,CC12CCC(C(=O)Nc3ccc(Br)cn3)(OC1=O)C2(C)C (centres unmarked),7.13%
6,C=CCOc1ccccc1CN1CCC(Oc2ccc(C(=O)N3CCCCC3)cc2)CC1,-57.6%
7,CCC(=O)N1CCN(c2ccccc2NC(=O)c2ccc(-c3cccc([N+](=O)[O-])c3)o2)CC1,-34.1%
8,O=S(=O)(NCC1CCCO1)c1cccc(S(=O)(=O)N2CCCC2)c1 (centres unmarked),-14%
9,Cc1c(C(=O)N2CCN(c3cccc(Cl)c3)CC2)cccc1[N+](=O)[O-],-42.5%
10,Cl.OCCN1CCN(CCOc2cccc(Cl)c2)CC1,-15.6%
11,CCCCN(CCCC)C(=O)CSc1nnc(-c2cc(OC)c(OC)c(OC)c2)o1,-58.5%
12,COc1cnc(SC)nc1Nc1ccc(C#N)cc1,-66.8%
13,COc1ccc(-c2oc(NC(=O)c3ccc(C)cc3)c(C#N)c2-c2ccc(OC)cc2)cc1,-11.6%
14,COC(=O)CCCC1=CC2=CC(=O)C(C)(OC(=O)c3cccs3)C(=O)C2=CN1Cc1ccc2c(c1)OCO2 (centres unmarked),-7.74%
15,O=C(CN(CCc1ccccc1)C(=O)c1csnn1)NC1CCCC1,-4.71%
16,O=C(NCCc1ccccc1)C1CCN(S(=O)(=O)c2cccc3nonc23)CC1,-10.5%
17,N#Cc1c(-c2ccccc2)nc(-c2ccncc2)[nH]c1=O,-71.5%
18,COc1ccccc1-c1cc(-c2ccc(O)cc2)nc(N)c1C#N,13.9%
19,CCOc1cc(/C=C(\C#N)C(=O)NCc2cccnc2)ccc1O,-8.66%
20,COc1ccc(S(=O)(=O)N2CCN(CCC(=O)Nc3ccc(F)cc3)CC2)cc1,-18.9%
21,c1ccc(Cc2noc(CN3CCN(C4CCc5ccccc5C4)CC3)n2)cc1 (centres unmarked),-81.2%
22,O=C(O)c1c2c(nc3ccc(S(=O)(=O)N4CCC(C(=O)NC5CCCC5)CC4)cc13)CCCCC2,9.65%
23,CN(C)CCNC(=O)c1ccc(CS(=O)(=O)c2ccc(Br)cc2)o1,-3.14%
24,COCCCNC(=O)c1ccc(NS(C)(=O)=O)cc1,-2.85%

row,Structure (SMILES),"hERG current change (%, negative = inhibition) at 10uM"
1,CCCCOC(=O)NC1(C)CCS(=O)(=O)C1 (centres unmarked),27.1%
2,O=C(CN1C(=O)NC2(CCCC2)C1=O)OCCOc1cccc(Cl)c1,-7.43%
3,Cc1csc(SCC(=O)Nc2cccc(S(=O)(=O)N3CCOCC3)c2)n1,-6.13%
4,Cc1c(C(C)C)c(=O)n(-c2ccc(S(=O)(=O)N3CCOCC3)cc2)n1C,17.4%
5,CCOC(=O)CN1C(=O)S/C(=C/c2ccc(C)o2)C1=O,-72.7%
6,O=C(Cc1ccc(F)cc1)NCCS(=O)(=O)N1CCN(c2cccc(Cl)c2)CC1,-16.2%
7,CNc1cc(NS(=O)(=O)c2ccc(N)cc2)nc(NC)n1.Cl,-61.4%
8,CCOC(=O)C(C)n1nc(-c2ccccc2)c2ccccc2c1=O (centres unmarked),15.9%
9,CC(=O)OCc1cc(-c2nc3ccccc3[nH]c2=O)nn1-c1ccc(Cl)cc1,18%
10,Cc1sc(NC(=S)NC(=O)c2ccccc2)c(C#N)c1C,0.195%
11,COc1ccc(CCNCc2ccccc2N2CCCC2)cc1.O=C(O)C(=O)O,-41.8%
12,CC(c1ccccc1)N1CCC(CNC(=S)Nc2cccc(Cl)c2)C1 (centres unmarked),-29.2%
13,CC(=O)N1CCN(Cc2nc3cc(NC(=O)COc4ccccc4)ccc3n2C)CC1.Cl,0.239%
14,c1ccc2nc3c(nc2c1)CCCC3,17.2%
15,O=C(O)c1ccccc1C(=O)NCCCCCCNC(=O)c1ccccc1C(=O)O,7.63%
16,CC(C(=O)N1CCc2ccccc21)N1CCN(Cc2ccc(Cl)cc2)CC1 (centres unmarked),-67%
17,CNC(=S)N/N=C/c1cn(Cc2ccc(F)cc2)c2ccccc12,-4.59%
18,CCN(CC)CCCn1c2c(c(SCC(=O)Nc3cccc(C(C)=O)c3)nc1=O)CCC2,-59.4%
19,Cc1cccc(C(=O)C2CCOC(C)(C)C2)c1 (centres unmarked),13%
20,COc1ccc(NC(=O)NCCCCc2ccccc2)cc1,1.06%
21,COC(=O)c1c(C)oc(C)c(C(=O)OC)c1=O,5.25%
22,O=C(CN1CCC(n2nnc3cc(F)ccc32)CC1)NCCc1ccccc1,-41.5%
23,CC(C)C(O)(C#CCN1CCCCC1)C(C)C,-1.16%

# — article PMC4336329 (PLoS ONE, 2015)
